# Results taken from PubChem BioAssay (EPA / NIEHS).
# Results filed as inconclusive are left out. Active and inactive are the calls of the source. How the source made its calls, unless noted: active means hit-call score of the fitted dose curve at least 0.9, where 1 is the maximum; inactive means score below 0.9.
# Assays:
# [1] = CCTE_Deisenroth_5AR_NBTE_donor: CCTE's 5alpha-reductase NanoBRET Target Engagement Assay […], Deisenroth Lab (AID 2284319); conditions: actives raise or lower the signal
# In short: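 Donor NanoLuc luminescence at 460-20 nm is the read-out, serving artifact detection. Transiently expressed SRD5A2-NanoLuc in HEK293T; 5 h total chemical exposure, testosterone tracer added for the final 2 h; fitting bidirectional relative to DMSO baseline.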
# [2] = CCTE_Deisenroth_5AR_NBTE_acceptor: CCTE's 5alpha-reductase NanoBRET Target Engagement Assay - Autofluorescence Screen, Deisenroth Lab (AID 2284321); conditions: actives raise or lower the signal;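 further: compound fluorescence in the acceptor channel under 460 nm excitation flags autofluorescence artifacts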
# In short: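 Autofluorescence check: ToxCast chemicals, nominal 100 uM, excitation 460 nm, n=3 runs. Acceptor fluorescence endpoint, bidirectional fit relative to DMSO. Parent assay in HEK293T, 5 h post-dose.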
# SRD5A2 (gene 6716) = assay: CCTE_Deisenroth_5AR_NBTE_ratio: CCTE's 5alpha-reductase NanoBRET Target Engagement Assay - Ratio, Deisenroth Lab (AID 2284322); conditions: actives raise or lower the signal
# In short: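 HEK293T cells transiently expressing an SRD5A2-NanoLuc fusion (20 h post-transfection) were exposed to test chemical (10 nM - 29.9 uM, 8 points) for 3 h, then testosterone tracer for a further 2 h. Acceptor/donor BRET ratio was fitted bidirectionally against DMSO baseline.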
# SERPINA7 (gene 6906) = assay: CCTE_GLTED_hTBG: CCTE's human Thyroxine-binding Globulin (TBG) Inhibition Assay, Great Lakes Toxicology and Ecology Division (GLTED) Lab (AID 2284343; active means hit-call score of the fitted dose curve at least 0.9, where 1 is the maximum;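 further: active chemicals lower fluorescence versus DMSO baseline by displacing probe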)
# In short: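 Human thyroxine-binding globulin was exposed to each chemical for 2 hours, during which the ANSA probe could be displaced. Fluorescence was then measured at 380/475 nm, and loss of signal was analysed relative to DMSO.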
# [3] = CCTE_Mundy_HCI_iCellGluta_NOG_NeuriteLength: CCTE's Neurite Outgrowth Assay in iCellGluta cells for Neurite Length, Mundy Lab (AID 2284318; active means hit-call score of the fitted dose curve at least 0.9, where 1 is the maximum)
# In short: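 Automated high-content imaging of betaIII-tubulin (Alexa Fluor-488) and Hoechst-stained cells gave neurite length, normalized to the DMSO baseline.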
# [4] = IUF_NPC1_cytotoxicity_72hr: Cytotoxicity Assessment at 72 hours in the Leibniz Research Institute for Environmental Medicine (IUF) Neural Progenitor Cell Proliferation Assay (NPC1) (AID 2284332; active means hit-call score of the fitted dose curve at least 0.9, where 1 is the maximum;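 further: rising LDH signal means more cytotoxicity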)
# In short: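 Membrane-integrity loss is scored from LDH released into the medium, detected as resorufin fluorescence, with activity fitted upward relative to baseline. Test material stays on human fetal-derived progenitor spheres for 72 h.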
# [5] = CCTE_Mundy_HCI_iCellGluta_NOG_NeuronCount: CCTE's Neurite Outgrowth Assay in iCellGluta cells for Neuron Count, Mundy Lab (AID 2284340; active means hit-call score of the fitted dose curve at least 0.9, where 1 is the maximum;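 further: cells fixed about 48 h after compound addition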)
# In short: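 Neuron count read by automated high-content imaging of Hoechst 33342 and betaIII-tubulin/Alexa Fluor-488 labelling in human iPSC glutamatergic neurons. Activity fitted relative to DMSO.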
# [6] = CCTE_Deisenroth_H295R-HTRF_384WELL_ESTRADIOL: CCTE's H295R-HTRF Assay Evaluation of Estradiol Concentration, Deisenroth Lab (AID 2284361); conditions: actives raise or lower the signal
# In short: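 Estradiol secreted into medium by H295R adrenocortical cells, quantified by HTRF after 48 h dosing over a nine-point 0.001 - 100 uM final range; gain or loss versus DMSO. Parallel ATP-luminescence viability readout; n=5 experiments.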
# [7] = CCTE_Deisenroth_H295R-HTRF_384WELL_TESTOSTERONE: CCTE's H295R-HTRF Assay Evaluation of Testosterone Concentration, Deisenroth Lab (AID 2284373); conditions: actives raise or lower the signal
# In short: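 H295R cells were acclimated 24 h, then exposed 48 h to nine concentrations (0.001–100 uM final) in technical triplicate, n=5. Testosterone in conditioned medium was measured by HTRF (em 620/665 nm). Fitting was bidirectional versus DMSO; CellTiter-Glo viability ran on the same plates.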
# [8] = CCTE_Mundy_HCI_iCellGluta_NOG_NeuriteCount: CCTE's Neurite Outgrowth Assay in iCellGluta cells for Neurite Count, Mundy Lab (AID 2284342; active means hit-call score of the fitted dose curve at least 0.9, where 1 is the maximum;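 further: chemical exposure about 48 hours starting 2 hours after plating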)
structure (smiles),measurement,setting,value
CCN(CC)c1ccc2c(-c3ccccc3C(=O)O)c3ccc(=[N+](CC)CC)cc-3oc2c1,outcome,[1],inactive
same,outcome,[2],inactive
same,AC50,SRD5A2 (gene 6716),22.1 µM (active)
BrC1CCC(Br)C(Br)CCC(Br)C(Br)CCC1Br (stereo not given),outcome,[1],inactive
same,outcome,[2],inactive
same,outcome,SRD5A2 (gene 6716),inactive
CC(C)=CCC[C@](C)(O)[C@@H]1CC=C(C)CC1,outcome,[1],inactive
same,outcome,[2],inactive
same,outcome,SRD5A2 (gene 6716),inactive
same,AC50,SERPINA7 (gene 6906),19.2 µM (active)
O=C1c2ccccc2C(=O)N1SC1CCCCC1,AC50,SERPINA7 (gene 6906),29.4 µM (active)
CC1CC(OC(=O)c2ccccc2O)CC(C)(C)C1 (stereo not given),outcome,[1],inactive
same,outcome,[2],inactive
same,outcome,SRD5A2 (gene 6716),inactive
N#Cc1ccc(CC(=NNC(=O)Nc2ccc(OC(F)(F)F)cc2)c2cccc(C(F)(F)F)c2)cc1,outcome,[3],inactive
same,outcome,[4],inactive
same,outcome,[5],inactive
c1ccc(CCCc2ccccn2)cc1,AC50,SERPINA7 (gene 6906),22.2 µM (active)
O=Nc1ccc(Nc2ccccc2)cc1,AC50,[1],23.4 µM (active)
same,AC50,[2],50 µM (active)
same,AC50,SRD5A2 (gene 6716),75.4 µM (active)
same,AC50,SERPINA7 (gene 6906),15.9 µM (active)
O=C(Oc1ccccc1)c1ccc(O)cc1,AC50,SERPINA7 (gene 6906),12.6 µM (active)
CCCCCCCCCCCCCCCC(=O)OC[C@H](O)[C@H]1OC(=O)C(O)=C1O,outcome,[1],inactive
same,outcome,[2],inactive
same,outcome,SRD5A2 (gene 6716),inactive
C#C[C@]1(O)CC[C@H]2[C@@H]3CCC4=Cc5oncc5C[C@]4(C)[C@H]3CC[C@@]21C,AC50,[6],38.2 µM (active)
same,AC50,[7],0.362 µM (active)
CCN(CC)c1ccc(C(=C2C=CC(=[N+](CC)CC)C=C2)c2ccc(S(=O)(=O)O)cc2S(=O)(=O)[O-])cc1,outcome,[1],inactive
same,AC50,[2],13 µM (active)
same,AC50,SRD5A2 (gene 6716),3.22 µM (active)
CCCCCC(CO)CCC (stereo not given),outcome,[1],inactive
same,outcome,[2],inactive
same,outcome,SRD5A2 (gene 6716),inactive
CCCCCCCCCCCCCC(=O)O,outcome,[1],inactive
same,outcome,[2],inactive
same,outcome,SRD5A2 (gene 6716),inactive
Cc1ccc(S)cc1,AC50,SERPINA7 (gene 6906),1.59 µM (active)
CCCCCCCCCCCCCOS(=O)(=O)O,AC50,[1],50 µM (active)
same,AC50,[2],43.2 µM (active)
same,AC50,SRD5A2 (gene 6716),81.8 µM (active)
same,AC50,SERPINA7 (gene 6906),31 µM (active)
CN(C)C(=N)N=C(N)N,outcome,[3],inactive
same,outcome,[4],inactive
same,outcome,[8],inactive
